Experimental data: the supplement of paper PMC3545927
This is one part of the list. The hit rate among all sequences tested is not known here.

Target: furin, P09958
Test: furin cleavage Z-score vs untreated control; higher = more cleavage, active = 3.5 or more, inactive = 1 or less, 8 variable residues between constant flanks
Outline: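 Abundance of DNA freed from bead-bound 8-mer peptide–cDNA fusions by purified furin was measured as sequencing read counts after PCR adapter tagging. Cutting ran 7.5, 15 or 30 min in 0.01 ml of 50 mM HEPES pH 7.5 with CaCl2 and NaCl at 1:10 enzyme:substrate. The cleavage Z-score expresses these log counts against furin-free reactions after lowess adjustment and median absolute deviation scaling.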

furin, P09958, sequence (P09958 whole entry): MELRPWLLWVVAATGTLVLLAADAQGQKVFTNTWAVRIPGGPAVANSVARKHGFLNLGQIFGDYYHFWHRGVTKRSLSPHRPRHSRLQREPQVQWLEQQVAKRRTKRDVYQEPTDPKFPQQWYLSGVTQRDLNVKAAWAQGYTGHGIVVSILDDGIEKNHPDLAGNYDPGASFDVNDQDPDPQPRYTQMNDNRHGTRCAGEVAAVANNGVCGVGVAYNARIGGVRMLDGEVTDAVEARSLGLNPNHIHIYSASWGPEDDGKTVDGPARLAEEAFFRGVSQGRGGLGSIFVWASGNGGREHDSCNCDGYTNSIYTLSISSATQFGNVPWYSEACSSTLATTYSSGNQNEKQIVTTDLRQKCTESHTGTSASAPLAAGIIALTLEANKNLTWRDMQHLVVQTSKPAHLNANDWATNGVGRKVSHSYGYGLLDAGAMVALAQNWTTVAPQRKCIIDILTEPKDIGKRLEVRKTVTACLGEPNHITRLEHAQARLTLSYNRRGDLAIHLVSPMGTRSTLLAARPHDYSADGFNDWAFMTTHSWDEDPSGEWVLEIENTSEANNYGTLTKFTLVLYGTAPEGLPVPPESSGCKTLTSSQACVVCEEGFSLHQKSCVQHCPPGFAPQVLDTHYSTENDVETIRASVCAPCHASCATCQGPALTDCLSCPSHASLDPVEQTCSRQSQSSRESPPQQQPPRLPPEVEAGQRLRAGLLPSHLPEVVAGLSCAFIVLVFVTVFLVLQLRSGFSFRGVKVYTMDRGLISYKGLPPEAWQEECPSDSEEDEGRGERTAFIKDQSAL

Row | Sequence | furin cleavage Z-score (7.5 min) | furin cleavage Z-score (15 min) | furin cleavage Z-score (30 min)
1 | CANWAKVLVVAGNASASA [HC344] | 0.338 (inactive) | -0.0162 (inactive) | 1.26
2 | CAQGYKVLVLAGNASASA [HC784] | -0.106 (inactive) | -0.421 (inactive) | -0.768 (inactive)
3 | CANRERSKRDAGNASASA [FS-182] | 13.6 (active) | 14.6 (active) | 10.7 (active)
4 | CAPLTRSKRDAGNASASA [FS-700] | 15 (active) | 15 (active) | 10.2 (active)
5 | CAGGGRSKRDAGNASASA [FS-997] | 12.9 (active) | 11.9 (active) | 8.83 (active)
6 | CATRSRSERDAGNASASA [FS-884] | 2.38 | 3.17 | 0.745 (inactive)
7 | CAPRAKVKREAGNASASA [FS-281] | 11.8 (active) | 10.8 (active) | 7.73 (active)
8 | CAPLTNSRGEAGNASASA [HC1503] | -0.174 (inactive) | -0.452 (inactive) | 1.07
9 | CATRCHCGAEAGNASASA [HC1174] | -0.133 (inactive) | -0.874 (inactive) | -0.744 (inactive)
10 | CAHDSPDAELAGNASASA [HC1270] | -0.658 (inactive) | -0.493 (inactive) | -0.66 (inactive)
11 | CAVVCCSMCYAGNASASA [HC2080] | 0.362 (inactive) | -0.833 (inactive) | 2.39
12 | CAPRALRKRDAGNASASA [FS-1603] | 9.96 (active) | 9.61 (active) | 8.35 (active)
13 | CAQWHLSKRDAGNASASA [FS-485] | 0.736 (inactive) | 2.32 | 1.82
14 | CAKERRSKRDAGNASASA [FS-934] | 12.1 (active) | 12.8 (active) | 8.75 (active)
15 | CAQEVRSKRDAGNASASA [FS-622] | 14.6 (active) | 15.6 (active) | 10.9 (active)
16 | CAREKKADRDAGNASASA [FS-2913] | 0.241 (inactive) | -0.361 (inactive) | -1.01 (inactive)
17 | CASTPCSLHLAGNASASA [HC2525] | 0.933 (inactive) | 1.1 | 1.05
18 | CAEMPCHRPSAGNASASA [HC2326] | 0.275 (inactive) | 1.07 | -0.483 (inactive)
19 | CASATRRKRHAGNASASA [FS-145] | 10.8 (active) | 9.07 (active) | 8.87 (active)
20 | CAVLSRDGRKAGNASASA [FS-105] | -1.15 (inactive) | 0.968 (inactive) | 0.203 (inactive)
21 | CAVLSRRKRHAGNASASA [FS-1430] | 13.5 (active) | 13.1 (active) | 9.48 (active)
22 | CASAHREPRLAGNASASA [FS-143] | -0.537 (inactive) | -2.16 (inactive) | -0.735 (inactive)

Row | Sequence | furin cleavage Z-score (7.5 min) | furin cleavage Z-score (15 min) | furin cleavage Z-score (30 min)
23 | CAVLSGKPAIAGNASASA [HC1004] | -1.21 (inactive) | -0.08 (inactive) | -0.703 (inactive)
24 | CAPRYRRKRHAGNASASA [FS-1552] | 10.8 (active) | 11.7 (active) | 10.8 (active)
25 | CASKKRKKKHAGNASASA [FS-720] | -0.105 (inactive) | 0.768 (inactive) | 1.79
26 | CARNMWSGTFAGNASASA [HC1187] | 1.59 | -0.0231 (inactive) | 2.71
27 | CAIDILAGYGAGNASASA [HC1085] | 0.177 (inactive) | -2.37 (inactive) | -1.48 (inactive)
28 | CATFTIETITAGNASASA [HC895] | -1.54 (inactive) | -0.657 (inactive) | -0.39 (inactive)
29 | CARKDRGASKAGNASASA [FS-1826] | -0.0944 (inactive) | -0.514 (inactive) | 0.14 (inactive)
30 | CACDLDPQARAGNASASA [HC1492] | -0.128 (inactive) | -0.812 (inactive) | -1.68 (inactive)
31 | CAREKRRQRNAGNASASA [FS-2135] | 2.7 | 5.06 (active) | 5.01 (active)
32 | CAREKRPSRSAGNASASA [FS-488] | 3.53 (active) | 6.66 (active) | 4.77 (active)
33 | CADLSRPSRSAGNASASA [FS-757] | 0.456 (inactive) | 1.72 | 2.66
34 | CAREKRWSVSAGNASASA [FS-2256] | 0.749 (inactive) | 1.64 | 3.68 (active)
35 | CAREKRRGVTAGNASASA [FS-1819] | 0.463 (inactive) | -0.946 (inactive) | 0.55 (inactive)
36 | CAMMLLISQAAGNASASA [HC529] | -0.436 (inactive) | -0.997 (inactive) | 1.3
37 | CADKMEECSQAGNASASA [HC1814] | -0.565 (inactive) | 0.769 (inactive) | -0.546 (inactive)
38 | CAGYELQGREAGNASASA [FS-534] | -1.04 (inactive) | -1.1 (inactive) | -1.02 (inactive)
39 | CARYSAPPGDAGNASASA [HC1543] | -1 (inactive) | 0.134 (inactive) | -1.47 (inactive)
40 | CARDGRYTPCAGNASASA [FS-2903] | 0.99 (inactive) | -0.489 (inactive) | -0.0469 (inactive)
41 | CAYHGRIPREAGNASASA [FS-1619] | 4.85 (active) | 5.6 (active) | 4.92 (active)
42 | CAEINRVAACAGNASASA [HC1611] | 0.443 (inactive) | -0.785 (inactive) | -0.701 (inactive)
43 | CAEHNRTPREAGNASASA [FS-20] | 6.46 (active) | 6.63 (active) | 5.97 (active)
44 | CARYNRPPREAGNASASA [FS-378] | 9.4 (active) | 8.69 (active) | 7.85 (active)
